# Assay outcomes (PubChem BioAssay)
# In the library only some 7.6% were active in any assay of this set; here they are far more common.
# BRCA1 expr act: BRCA1 expression activation | MCF7-BRCA1-FFLuc reporter, luminescence, 48 h; response scale: scaled: vehicle 0%, 10 µM genistein 100% | Potency, µM (highest dose often 46.1 µM), without a hit: at the highest dose activation, usual class: activators | 1.1% of 380,000 active | AID 624202; further: potency means the concentration at half of the fitted maximal effect; nearly all actives have a fitted effect of over 80% in size
#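 MCF7 cells carrying a BRCA1-firefly luciferase reporter (2000 cells/well, phenol-red free MEM) were attached for 2 h at 37 °C, then given compounds for 48 h. Luminescence was read 15 min after luciferase reagent; activity normalized to genistein (10 microM) and DMSO.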
# RORgamma inh: blocks mouse ROR gamma transcriptional activity | 5.4% of 310,000 active | Drosophila S2 Gal4-RORgamma UAS-luciferase reporter, 20 h | Potency, µM (titrated, usually from 53.6 µM), without a hit: top-dose activity change, negative = inhibition, most hits filed as inhibitors; further: potency means the concentration at half of the fitted maximal effect; on the % scale 0 is the no-effect control and ±100 the full control effect; nearly all actives have a fitted effect of over 60% in size
# Target sequence (P51450 whole entry, looked up, the tested form may be a part): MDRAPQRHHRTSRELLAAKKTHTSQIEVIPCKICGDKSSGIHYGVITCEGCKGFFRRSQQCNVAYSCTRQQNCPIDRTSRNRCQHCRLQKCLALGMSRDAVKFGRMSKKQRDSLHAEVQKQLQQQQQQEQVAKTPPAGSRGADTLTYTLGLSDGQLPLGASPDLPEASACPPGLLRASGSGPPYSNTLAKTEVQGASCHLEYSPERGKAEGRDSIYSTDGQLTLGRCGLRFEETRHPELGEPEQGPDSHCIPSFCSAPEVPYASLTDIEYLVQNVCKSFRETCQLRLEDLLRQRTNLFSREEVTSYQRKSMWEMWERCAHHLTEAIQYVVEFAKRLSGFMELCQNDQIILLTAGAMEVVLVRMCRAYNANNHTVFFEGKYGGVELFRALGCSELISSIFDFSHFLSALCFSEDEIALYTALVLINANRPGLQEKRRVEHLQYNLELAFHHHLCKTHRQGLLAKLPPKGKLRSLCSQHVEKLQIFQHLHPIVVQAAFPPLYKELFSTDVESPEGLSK
#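 Compounds are pin-transferred onto Drosophila Schneider cells expressing a copper-inducible Gal4–ROR gamma transactivation domain fusion. After 1 hr, copper sulfate is added to 700 uM final; luciferase is read 20 hr later.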
# ELG1 repair inh: inhibitors of ELG1-dependent DNA repair in HEK293T cells | HEK293T ELG1-luciferase reporter, luminescence, 16 h; DNA damage induced by 5-fluorouridine | Potency, µM (top dose mostly 46.1 µM), inactives show at the top dose activity change, negative = inhibition, usual class: inhibitors | 2.3% of 330,000 active | AID 504467; further: potency means the concentration at half of the fitted maximal effect; on the % scale 0 is the no-effect control and ±100 the full control effect; nearly all actives have a fitted effect of over 55% in size
#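 Cells (2,000 per well) received 5-fluorouridine plus test compound or DMSO and were incubated 16 hr at 37 °C, 5% CO2. Luciferase activity was read by luminescence 30 min after ONE-Glo addition; signal suppression marked inhibition of damage-induced ELG1 function.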
# VP16 counter: Gal4-VP16 reporter inhibition counter-screen; AID 2546; 3.5% of 310,000 active; Potency, µM (series often up to 53.6 µM), inactives show top-dose activity, negative = inhibition, most hits filed as inhibitors; Drosophila S2 Gal4-VP16 UAS-luciferase, luminescence, 20 h;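 further: Gal4-VP16 expression switched on by copper sulfate through the metallothionein promoter; potency means the concentration at half of the fitted maximal effect; on the % scale 0 is the no-effect control and ±100 the full control effect; nearly all actives have a fitted effect of over 50% in size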
# p53 reactivator: re-activators of mutant p53 | 0.063% of 320,000 active | H1299 p53-A138V BP100-luciferase reporter, luminescence, 24 h | Potency, µM (series often up to 92.2 µM), without a hit: at the top dose activity change, positive = activation, actives largely listed as activators; further: potency means the concentration at half of the fitted maximal effect; % of control where 0% means no effect; nearly all actives have a fitted effect of over 45% in size
#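 H1299 (p53-null), stable ts p53-A138V + BP100-Luc; 1000 cells/well, Opti-MEM/10% FBS; cpd 4 pt, 1:5; 24 h, 37 deg C, 5% CO2; detection reagent 10 min RT; luminescence.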
# Giardia killer: Giardia lamblia killing | Giardia lamblia trophozoite viability | AID 540267 | 0.15% of 340,000 active | activity change, % at 7.66 µM, hits read low; in the data active means activity change below about -80%; inconclusive means between about -30% and that limit;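 further: parasites exposed to compound for two days anaerobically before the ATP read; on the % scale 0 is the no-effect control and ±100 the full control effect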
#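 Luminescent ATP signal served as the viability read-out, measured 15-30 min after adding ATP detection reagent to trophozoites that had been incubated with compounds for 48 hrs at 37 deg C anaerobically at 100 cells/well.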
# * = called active by the depositor; ? = inconclusive; · = no result given; [ ] = dose if it differs, or a comment. Unless noted, the call rests on the fitted dose curve; in most records, active means well fitted curve in the direction sought with a large enough effect; inconclusive means small, poorly fitted or top-dose-only effect, or another doubt; inactive means no such curve, though single readings can be large; an effect the other way counts as inactive or inconclusive.
SMILES,BRCA1 expr act,RORgamma inh,ELG1 repair inh,VP16 counter,p53 reactivator,Giardia killer
C/C(CC(=O)Nc1cc(C)ccn1)=N\NC(=O)c1ccc(C)cc1,11%,?,24%,18%,5%,5
CC12COC3(C(=O)Nc4ccccc4F)CC1CCC32C (configuration not stated),5%,10µM*,2%,-2%[10 µM],3%,4
COc1ccc(-n2c(=S)[nH]c3cc(C(=O)NCc4ccccc4OC)ccc3c2=O)c(OC)c1,-22%,14µM*,-31%,14µM*,-14%,18
CCN(CC)c1ccc(Nc2cc3n(c(=O)n2)CCc2cc(OC)c(OC)cc2-3)cc1,-76%,-12%,5.2µM*,4%,-4%,5
NC(=S)N/N=C/c1ccc(-n2nncc2-c2ccc(Cl)cc2)cc1,-30%,5.6µM*,?,?,0%,54
CCc1ccc2nc(NC(=O)c3cc(C)on3)sc2c1,6%,5.6µM*,?,?,9%,-2
CC(=O)c1ccc2c(c1)Cc1cc(C(C)=O)ccc1-2,2µM*,?,?,-16%,?,-12
Cc1ccc(Cn2c(S(=O)(=O)O)nc3ccccc32)cc1,-15%,-6%,3%,-5%,-5%,0
CCCCn1nc(C(=O)Nc2c(C)n(C)n(-c3ccccc3)c2=O)c2ccccc2c1=O,-11%,·,-25%,·,-10%,-13
Cc1cccc(N2CCN(CC(=O)Nc3nccs3)CC2)c1C,-7%,10µM*,?,-12%,-1%,9
Cc1ccc(C(=O)NN2C(=O)c3ccc(S(=O)(=O)c4ccc(C(=O)O)cc4)cc3C2=O)cc1,-1%,-21%,11%,4%,?,0
COc1cc(OC)cc(-c2cc3nc4c(c(N5CCN(c6ncccn6)CC5)n3n2)CCCC4)c1,2%,19%,15µM*,1%,6%,-1
NC(N)=N/N=C/c1ccc(OCc2ccc(Cl)cc2)cc1,-2%,?,?,7.1µM*,-28%,-1
COc1ccc(-c2nnc(SCC(=O)Nc3nncs3)o2)cc1,-20%,7.1µM*,?,8.9µM*,12%,2
O=C(CN1C(=O)S/C(=C\c2cccc(Cl)c2)C1=O)NC1C=CS(=O)(=O)C1 (configuration not stated),7%,7.9µM*,4%,-1%,2%,-27
COc1ccc(C2Nc3ccccc3C(=O)N2Cc2ccco2)cc1COc1ccccc1F (configuration not stated),-32%,-12%,18µM*,5%,-7%,0
COc1ccc(NS(=O)(=O)c2ccc(-c3coc(C)n3)cc2)cc1,0%,?,?,-16%,12%,25
CCn1c2ccccc2c2cc(NC(=O)c3cccc(OC)c3OC)ccc21,14%,?,15µM*,0%,7%,2
O=C(NC1CCS(=O)(=O)C1)c1cc2c(=O)n3ccccc3nc2n1Cc1ccccc1 (configuration not stated),0%,·,·,·,·,·
Cc1ccc(NCc2n[nH]c(=S)n2-c2ccccc2)c(C)c1,2%,1.8µM*,5%,?,-1%,3
O=C1N[C@H](Cc2ccccc2)COC(=O)[C@@H](Cc2ccc(F)cc2)C/C=C\C[C@H]1CC(=O)N(CCO)Cc1ccccc1,-36%,·,?,·,2%,-13
CC(C)(C)c1ccccc1NC(=O)c1ccc2c(c1)SC1=NS(=O)(=O)CCN12,-4%,17%,21µM*,-7%,-7%,7
COc1ccc(OC)c(-c2csc(NC(=O)C3=COCCO3)n2)c1,-33%,·,1%,·,10%,17
CSC(=NC#N)N1CCN(c2c(C)cccc2C)CC1,-4%,11µM*,-1%,14%[10 µM],1%,-3
CCc1ccccc1NC(=S)NCc1cccn1C,-2%,13µM*,14%,11µM*,-2%,-17
SMILES,BRCA1 expr act,RORgamma inh,ELG1 repair inh,VP16 counter,p53 reactivator,Giardia killer
CN1CCN(C(=O)/C=C/c2cn(-c3ccccc3)nc2-c2ccc3c(c2)OCCO3)CC1,-15%,-21%,10µM*,-2%,-4%,14
CCO/C=C/C(O)(CNC(=O)c1ccc(C(C)(C)C)cc1)C(F)(F)F (configuration not stated),-5%,-85%,15%,20µM*,9%,6
COc1cc(C2=N/C(=C\c3ccccc3)C(=O)O2)cc(OC)c1OC,·,-32%,·,3%,·,·
CN1CCN(S(=O)(=O)c2ccc(NC(=S)NC(=O)C3CCC3)cc2)CC1,6%,-6%,-8%,-2%,-6%,-17
O=C(NCCc1ccc(Cl)cc1)c1ccc(CNc2c(N3CCOCC3)c(=O)c2=O)cc1,28%,1%,-6%,-4%,-4%,22
O=C(Cc1cccs1)Nc1nc(-c2ccccc2)cs1,-24%,?,-13%,23%,?,2
N=c1c(C(=O)NCc2ccco2)cc2c(=O)n3ccccc3nc2n1C1CCCC1,-21%,0%,-10%,0%,0%,13
CCc1cc(=O)[nH]c(SCC(=O)NCC2CCCO2)n1 (configuration not stated),1%,·,0%,·,1%,-20
COc1ccccc1C(=O)NCCC(=O)N1CCN(c2ccccc2O)CC1,-6%,·,5%,·,1%,-24
O=C(Nc1nnc(-c2cccs2)o1)c1cccc(C(F)(F)F)c1,-80%,0.11µM*,14%,0.11µM*,?,-19
C=CCOC(=O)/C(=C/c1cccc2ccccc12)NC(=O)c1ccccc1,42%,45%,?,?,10%,2
O=C(N/N=C/c1ccccn1)C1CC1,5%,15%,?,10%,2%,-12
O=C(CCCSc1nc2ccccc2[nH]1)Nc1ccccc1,-13%,24%,?,-19%,-12%,-8
CC(=O)c1ccc(NC(=O)c2ccc3c(=O)n4c(nc3c2)CCCCC4)cc1,-13%,16%,?,5%,-6%,20
COc1ccc(Cc2nc3ccc(C(=O)NCc4cc(C)no4)cc3o2)cc1,?,9%,?,24%,?,17
